# “And” between values parts separate entries of the source, which are not always exact repeats. Equal entries are not always repeated. The whole screen tested about 5,500 compounds, of which about 2,000 (36%) were called active. Roughly 18% stayed inconclusive and do not appear here. This is one part of the list. A number with no mark means an inactive call. Rule as the data show it: active = normalized growth mostly below about 0.91 (no sharp cut-off); inconclusive = no clear call, values can overlap the other calls; inactive = mostly above about 0.92.
# Assay: chemical genetic growth profiling, strain panel (AID 1159580);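 also: tested at 20 µM; growth read once vehicle control cultures reached saturation at 30 °C; 1 = growth at the plate median or of vehicle wells; lower values mean less growth of the strain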
# Conditions: S. cerevisiae deletion strains, growth OD
# [1] = locus YAL013W, strain DEP1, hits give low values
# [2] = locus YAL040C, strain CLN3, hits give low values
# [3] = locus YCL061C, strain MRC1 (second series), hits give low values
# [4] = locus YDR363W, strain ESC2, hits give low values
# [5] = locus YER002W, strain NOP16, hits give low values
# [6] = locus YGR078C, strain PAC10, hits give low values
# [7] = locus YJR075W, strain HOC1, hits give low values
# [8] = locus YMR263W, strain SAP30, hits give low values
# [9] = locus YMR307W, strain GAS1, hits give low values
# [10] = locus YNL128W, strain TEP1, hits give low values
# [11] = locus YNL175C, strain NOP13, hits give low values
# [12] = locus YNL197C, strain WHI3, hits give low values
# [13] = locus YNL224C, strain SQS1, hits give low values
# [14] = locus YNL322C, strain KRE1, hits give low values
# [15] = locus YOR083W, strain WHI5 (second series), hits give low values
# [16] = locus YPL241C, strain CIN2, hits give low values
# [17] = locus YDR150W, strain NUM1, hits give low values
# [18] = locus YNL153C, strain GIM3, hits give low values
# [19] = locus YPL055C, strain LGE1, hits give low values
compound,measurement,setting,value
C[C@@H](Oc1ccc(Oc2cnc3ccc(Cl)cc3n2)cc1)C(=O)O,normalized growth,[1],1.04
same,normalized growth,[2],1.04
same,normalized growth,[3],1
same,normalized growth,[4],1.01
same,normalized growth,[5],0.995
same,normalized growth,[6],1.01
same,normalized growth,"locus YGR229C, strain SMI1, hits give low values",1.02
same,normalized growth,[7],1
same,normalized growth,[8],1.01
same,normalized growth,[9],0.983
same,normalized growth,[10],0.996
same,normalized growth,[11],0.984
same,normalized growth,[12],0.996
same,normalized growth,[13],0.997
same,normalized growth,[14],1
same,normalized growth,[15],1
same,normalized growth,[16],1
Clc1cnc(Oc2ccc(Oc3ncc(Cl)cc3Cl)cc2)c(Cl)c1,normalized growth,[1],1.03
same,normalized growth,[2],1.01
same,normalized growth,[3],1.01
same,normalized growth,[17],1.01
same,normalized growth,[4],1.03
same,normalized growth,[5],0.995
same,normalized growth,[9],1.02
same,normalized growth,[10],1.01
same,normalized growth,[18],1
same,normalized growth,[11],1
same,normalized growth,[12],1.02
same,normalized growth,[13],1.02
same,normalized growth,[15],1.06
same,normalized growth,[19],1.04
same,normalized growth,[16],1.01
Clc1ccc(Oc2ccnc3cc(Cl)ccc23)cc1,normalized growth,[1],0.909 (active)
same,normalized growth,"locus YAR019C, strain CDC15, hits give low values",0.898
same,normalized growth,"locus YBL105C, strain PKC1, hits give low values",0.923
same,normalized growth,"locus YBR135W, strain CKS1, hits give low values",0.913
same,normalized growth,"locus YBR136W, strain MEC1, hits give low values",0.922
same,normalized growth,"locus YBR160W, strain CDC28, hits give low values",0.918
same,normalized growth,"locus YBR229C, strain ROT2, hits give low values",0.956
same,normalized growth,"locus YDL017W, strain CDC7, hits give low values",0.919
same,normalized growth,"locus YDL028C, strain MPS1, hits give low values",0.926
same,normalized growth,"locus YDL101C, strain DUN1, hits give low values",0.915 and 0.93
same,normalized growth,"locus YDL108W, strain KIN28, hits give low values",0.921
same,normalized growth,"locus YDL132W, strain cdc53, hits give low values",0.91
same,normalized growth,"locus YDL214C, strain PRR2, hits give low values",0.745
same,normalized growth,"locus YDR052C, strain DBF4, hits give low values",0.918
same,normalized growth,"locus YDR054C, strain cdc34, hits give low values",0.894
same,normalized growth,[17],0.943
same,normalized growth,"locus YDR226W, strain ADK1, hits give low values",0.903
same,normalized growth,"locus YDR477W, strain SNF1, hits give low values",0.678 (active)
same,normalized growth,"locus YEL061C, strain CIN8, hits give low values",0.944
same,normalized growth,"locus YER123W, strain YCK3, hits give low values",0.517 (active)
same,normalized growth,"locus YER133W, strain GLC7, hits give low values",0.613 (active)
same,normalized growth,"locus YFL009W, strain cdc4, hits give low values",0.903
same,normalized growth,"locus YFL029C, strain CAK1, hits give low values",0.898
same,normalized growth,"locus YFR003C, strain YPI1, hits give low values",0.916
same,normalized growth,"locus YFR019W, strain FAB1, hits give low values",0.893
same,normalized growth,"locus YFR028C, strain CDC14, hits give low values",0.908
same,normalized growth,"locus YGR040W, strain KSS1, hits give low values",0.67 (active)
same,normalized growth,"locus YGR052W, strain FMP48, hits give low values",0.659
same,normalized growth,[6],0.92 (active)
same,normalized growth,"locus YGR092W, strain DBF2, hits give low values",0.627
same,normalized growth,"locus YHR030C, strain SLT2, hits give low values",0.235 (active) and 0.376 (active)
same,normalized growth,"locus YHR079C, strain IRE1, hits give low values",0.546
same,normalized growth,"locus YHR082C, strain KSP1, hits give low values",0.626
same,normalized growth,"locus YHR087W, strain rtc3, hits give low values",0.923
same,normalized growth,"locus YHR205W, strain SCH9, hits give low values",0.704
same,normalized growth,"locus YIL147C, strain SLN1, hits give low values",0.924
same,normalized growth,"locus YJL095W, strain BCK1, hits give low values",0.49 (active)
same,normalized growth,"locus YJL128C, strain PBS2, hits give low values",0.865
same,normalized growth,"locus YJL157C, strain FAR1, hits give low values",0.683 (active)
same,normalized growth,"locus YJR016C, strain ILV3, hits give low values",0.914
same,normalized growth,"locus YJR043C, strain POL32, hits give low values",0.964
same,normalized growth,"locus YJR066W, strain TOR1 (second series), hits give low values",0.684
same,normalized growth,"locus YJR066W, strain TOR1, hits give low values",0.544
same,normalized growth,[7],0.804 (active)
same,normalized growth,"locus YKL048C, strain ELM1, hits give low values",0.888
same,normalized growth,"locus YKL067W, strain YNK1, hits give low values",0.735
same,normalized growth,"locus YKL101W, strain HSL1, hits give low values",0.772
same,normalized growth,"locus YKL193C, strain SDS22, hits give low values",0.911
same,normalized growth,"locus YKL203C, strain TOR2, hits give low values",0.68 (active)
same,normalized growth,"locus YLR039C, strain RIC1, hits give low values",0.779 (active)
same,normalized growth,"locus YLR058C, strain SHM2 (second series), hits give low values",0.951
same,normalized growth,"locus YLR085C, strain ARP6, hits give low values",0.499 (active)
same,normalized growth,"locus YLR113W, strain HOG1, hits give low values",0.379 (active)
same,normalized growth,"locus YLR133W, strain CKI1, hits give low values",0.772
same,normalized growth,"locus YLR262C, strain YPT6, hits give low values",0.817
same,normalized growth,"locus YLR403W, strain SFP1, hits give low values",0.675
same,normalized growth,"locus YML070W, strain DAK1, hits give low values",0.681
same,normalized growth,"locus YML094W, strain GIM5, hits give low values",0.994
same,normalized growth,"locus YMR001C, strain CDC5, hits give low values",0.908
same,normalized growth,"locus YMR205C, strain PFK2 (second series), hits give low values",0.742 (active)
same,normalized growth,"locus YMR219W, strain ESC1, hits give low values",0.948
same,normalized growth,[8],0.945
same,normalized growth,"locus YMR277W, strain FCP1, hits give low values",0.915
same,normalized growth,"locus YNL006W, strain LST8, hits give low values",0.92
same,normalized growth,"locus YNL020C, strain ARK1, hits give low values",0.762
same,normalized growth,[18],0.98
same,normalized growth,"locus YNL161W, strain CBK1, hits give low values",0.897 (active)
same,normalized growth,"locus YNL183C, strain NPR1, hits give low values",0.456 (active)
same,normalized growth,"locus YNL207W, strain RIO2, hits give low values",0.906
same,normalized growth,"locus YNL222W, strain SSU72, hits give low values",0.916
same,normalized growth,"locus YNL298W, strain CLA4 (second series), hits give low values",0.924
same,normalized growth,"locus YNL307C, strain MCK1 (second series), hits give low values",0.701
same,normalized growth,[14],0.947
same,normalized growth,"locus YNR030W, strain Alg12, hits give low values",0.802 (active)
same,normalized growth,"locus YOL078W, strain AVO1, hits give low values",0.904
same,normalized growth,"locus YOL136C, strain PFK27, hits give low values",0.668 (active)
same,normalized growth,"locus YOR061W, strain CKA2, hits give low values",0.792
same,normalized growth,"locus YOR119C, strain RIO1, hits give low values",0.684 (active)
same,normalized growth,"locus YOR231W, strain MKK1, hits give low values",0.489 (active)
same,normalized growth,"locus YOR329C, strain SCD5, hits give low values",0.912
same,normalized growth,"locus YPL031C, strain PHO85, hits give low values",0.599 (active)
same,normalized growth,[19],0.887
same,normalized growth,"locus YPL153C, strain RAD53, hits give low values",0.659 (active)
same,normalized growth,"locus YPL204W, strain HRR25, hits give low values",0.598 (active)
same,normalized growth,"locus YPL209C, strain IPL1, hits give low values",0.918
same,normalized growth,[16],0.638 (active)
same,normalized growth,"locus YPL256C, strain CLN2, hits give low values",0.447 (active)
same,normalized growth,"locus YPR025C, strain CCL1, hits give low values",0.914
same,normalized growth,"locus YPR106W, strain ISR1, hits give low values",0.896
same,normalized growth,"locus YPR111W, strain DBF20, hits give low values",0.89
same,normalized growth,"locus YPR135W, strain CTF4, hits give low values",0.325 (active)
same,normalized growth,"strain NNK1, hits give low values",0.88 (active)
same,normalized growth,"strain TSCII, hits give low values",0.9
NC(=NCc1ccc(Cl)c(Cl)c1)NC(=O)c1nc(Cl)c(N)nc1N,normalized growth,[2],1.01
same,normalized growth,[3],0.999
same,normalized growth,[4],0.992
same,normalized growth,[5],1.01
same,normalized growth,[8],1.01
same,normalized growth,[9],0.993
same,normalized growth,[18],0.995
same,normalized growth,[11],1.02
same,normalized growth,[12],1.03
same,normalized growth,[13],1.03
same,normalized growth,[14],0.966
same,normalized growth,[15],1.01
CC(=O)OCC1=C(C(=O)O)N2C(=O)[C@@H](NC(=O)CCC[C@@H](N)C(=O)O)[C@H]2SC1,normalized growth,[2],0.993
same,normalized growth,[3],1
same,normalized growth,[17],1.01
same,normalized growth,[4],1.03
same,normalized growth,[5],1.02
same,normalized growth,[6],0.993
same,normalized growth,[9],0.997
same,normalized growth,[10],0.98
same,normalized growth,[11],1.01
same,normalized growth,[12],1.02
same,normalized growth,[13],1.03
same,normalized growth,[15],1.04
same,normalized growth,[19],1.01
same,normalized growth,[16],1
c1ccc2c(c1)[I+]c1ccccc1-2,normalized growth,[1],0.513 (active)
same,normalized growth,[2],1.05
same,normalized growth,[3],0.63 (active)
same,normalized growth,[4],0.302 (active)
same,normalized growth,[5],1.02
same,normalized growth,[7],0.429 (active)
same,normalized growth,[11],1.03
same,normalized growth,[12],0.958
same,normalized growth,[13],0.892 (active)
same,normalized growth,[15],0.569 (active)
same,normalized growth,[16],0.517 (active)

# Reference: PubChem BioAssay AID1159580 (chemical genetic matrix, 2015)
